Data on eight molecules can be found in PubChem BioAssay (EPA / NIEHS).

“And” between values parts separate entries of the source, which are not always exact repeats. Equal entries are not always repeated. The source made the active and inactive calls. The calls were made as follows, unless noted: active = hit-call score of the fitted dose curve at least 0.9, where 1 is the maximum; inactive = score below 0.9.

Read-out in test [1]: Monocyte Chemoattractant Protein-1 (MCP1), CCL2 (gene 6347)
The test is described as follows: BSK_LPS_MCP1: BioMAP Diversity Plus: LPS Assay for Monocyte Chemoattractant Protein-1 (MCP1) Biomarker Activity (AID 2283081).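 As to AC50: secreted MCP-1 protein quantified by ELISA in culture supernatant.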 To be noted: primary human HUVEC with PBMC; actives raise or lower the signal. A digest of the protocol:
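Secreted MCP-1 read by ELISA at 24 h post-dosing in an LPS-activated co-culture of endothelial cells with peripheral blood mononuclear cells. Fits run in both directions, DMSO as baseline; parallel SRB staining tracks overt cytotoxicity.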

Test [2] is described as follows: BSK_LPS_PGE2: BioMAP Diversity Plus: LPS Assay for Prostaglandin E2 (PGE2) Biomarker Activity (AID 2283082).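 As to AC50: secreted prostaglandin E2 measured by ELISA in LPS-stimulated co-culture.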 To be noted: primary human HUVEC with PBMC; actives raise or lower the signal. A digest of the protocol:
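HUVEC plus PBMC co-culture stimulated with LPS; secreted PGE2 quantified by ELISA 24 h after chemical dosing. Activity fitted bidirectionally against DMSO as negative control and baseline; parallel SRB total-protein staining served as cytotoxicity check.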

Read-out in test [3]: Macrophage colony-stimulating factor (MCSF), CSF1 (gene 1435)
The test is described as follows: BSK_LPS_MCSF: BioMAP Diversity Plus: LPS Assay for Macrophage colony-stimulating factor (MCSF) Biomarker Activity (AID 2283083). The settings on record: primary human HUVEC with PBMC; actives raise or lower the signal. A digest of the protocol:
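Bidirectional fitting against DMSO was applied to M-CSF levels read by ELISA at 24 h post-dose. The system pairs human umbilical vein endothelium with peripheral blood mononuclear cells; parallel SRB staining tracked cytotoxicity.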

Read-out in test [4]: Tissue Factor, F3 (gene 2152)
The test is described as follows: BSK_LPS_TissueFactor: BioMAP Diversity Plus: LPS Assay for Tissue Factor Biomarker Activity (AID 2283084). To be noted: primary human HUVEC with PBMC; actives raise or lower the signal. The method, boiled down:
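Compound was added to an endothelial cell/PBMC co-culture, and after 24 h tissue factor (CD142) was read by ELISA. Gain or loss of signal was fitted against a DMSO baseline, and parallel SRB staining (560 nm) tracked overt cytotoxicity.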

Read-out in test [5]: Tumor necrosis factor (Homo sapiens) (UniProt P01375)
Kind of test: BSK_LPS_TNFa: BioMAP Diversity Plus: LPS Assay for Tumour Necrosis Factor alpha (TNFa) Biomarker Activity (AID 2283085). The settings on record: primary human HUVEC with PBMC; actives raise or lower the signal. A digest of the protocol:
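Human umbilical vein endothelial cells co-cultured with PBMC were exposed to test chemical and TNFa measured by ELISA 24 h after dosing. Bidirectional curve fitting was done relative to DMSO as negative control and baseline.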

Read-out in test [6]: Vascular cell adhesion molecule 1 (VCAM1), VCAM1 (gene 7412)
Kind of test: BSK_LPS_VCAM1: BioMAP Diversity Plus: LPS Assay for Vascular cell adhesion molecule 1 (VCAM1) Biomarker Activity (AID 2283086). The settings on record: primary human HUVEC with PBMC; actives raise or lower the signal. A digest of the protocol: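 Human umbilical vein endothelial cells co-cultured with peripheral blood mononuclear cells under LPS stimulation were exposed to test chemical for 24 h. VCAM-1 levels were then measured by ELISA, with bidirectional curve fitting relative to DMSO as negative control and baseline.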

Read-out in a further test: CD38, CD38 (gene 952)
The test is described as follows: BSK_SAg_CD38: BioMAP Diversity Plus: SAg Assay for CD38 Biomarker Activity (AID 2283087). To be noted: primary human HUVEC with PBMC; actives raise or lower the signal. The method, boiled down:
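Fluorescence ELISA of cell-surface CD38 served as the read-out, with either increase or decrease fitted against DMSO controls. Cells were a human umbilical vein endothelium plus PBMC co-culture under SEB/TSST-1 stimulation, measured 24 h after dosing.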

Read-out in the next test: CD40, CD40 (gene 958)
The test is described as follows: BSK_SAg_CD40: BioMAP Diversity Plus: SAg Assay for CD40 Biomarker Activity (AID 2283088). To be noted: primary human HUVEC with PBMC; actives raise or lower the signal. The method, boiled down: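 CD40 is measured by fluorescence ELISA in an endothelial/PBMC primary human co-culture at 24 h post-dose. Fitting is bidirectional, DMSO baseline. Parallel SRB staining (560 nm) flags cytotoxicity.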

Read-out in a further test: CD69, CD69 (gene 969)
Kind of test: BSK_SAg_CD69: BioMAP Diversity Plus: SAg Assay for CD69 Biomarker Activity (AID 2283089).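 As to AC50: cell surface CD69 protein quantified by ELISA with fluorescence detection.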 The settings on record: primary human HUVEC with PBMC; actives raise or lower the signal. The method, boiled down:
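Primary human vascular co-culture (umbilical vein endothelium with peripheral blood mononuclear cells) exposed to test chemical for 24 h. CD69 levels quantified by fluorescence ELISA; DMSO served as negative control for bidirectional fitting.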

Read-out in test [7]: Monocyte Chemoattractant Protein-1 (MCP1), CCL2 (gene 6347)
The test is described as follows: BSK_SAg_MCP1: BioMAP Diversity Plus: SAg Assay for Monocyte Chemoattractant Protein-1 (MCP1) Biomarker Activity (AID 2283090). The settings on record: primary human HUVEC with PBMC; actives raise or lower the signal. The method, boiled down:
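MCP-1 levels in the endothelial–PBMC SAg co-culture were quantified by ELISA at 24 h post-dosing; both increases and decreases versus DMSO scored. Cytotoxicity monitored by SRB total protein in parallel cultures.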

Read-out in test [8]: E-selectin (Homo sapiens) (UniProt P16581)
The test is described as follows: BSK_SAg_Eselectin: BioMAP Diversity Plus: SAg Assay for Eselectin Biomarker Activity (AID 2283091). To be noted: primary human HUVEC with PBMC; actives raise or lower the signal. The method, boiled down: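 Cell-surface E-selectin is read by ELISA at 24 h in the SAg co-culture of HUVEC and PBMC. Curves are fitted in both directions relative to DMSO. Parallel SRB total-protein staining tracks overt toxicity.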

Read-out in test [9]: Monokine induced gamma interferon (MIG), CXCL9 (gene 4283)
The test is described as follows: BSK_SAg_MIG: BioMAP Diversity Plus: SAg Assay for Monokine induced gamma interferon (MIG) Biomarker Activity (AID 2283092). To be noted: primary human HUVEC with PBMC; actives raise or lower the signal. A digest of the protocol: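 Endothelial cells and PBMC were co-cultured, exposed to test chemicals, and sampled 24 h later. MIG was measured by ELISA, and responses were fitted in both directions relative to DMSO.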

Test [10] in a line: BSK_SAg_PBMCCytotoxicity: PBMC Cytotoxicity Assessment in the BioMAP Diversity Plus: SAg Assay (AID 2283093).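 Also: PBMC viability measured as Alamar Blue reduction fluorescence at 546/580 nm; fitted both ways against DMSO so a hit may be loss or gain of signal.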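 As to AC50: PBMC superantigen activated with SEB plus TSST-1 one hour after compound addition.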 The settings on record: primary human HUVEC with PBMC. The method, boiled down: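 Compound added to 75,000 PBMC/well for 1 h; SEB and TSST-1 then added at 20 ng/mL final each; 90 h incubation; Alamar Blue 6 h; read 546/580 nm ex/em. Activity fitted bidirectionally relative to DMSO baseline.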

Read-out in test [11]: Interleukin-8 (IL8), CXCL8 (gene 3576)
The test is described as follows: BSK_SAg_IL8: BioMAP Diversity Plus: SAg Assay for Interleukin-8 (IL8) Biomarker Activity (AID 2283094). The settings on record: primary human HUVEC with PBMC; actives raise or lower the signal. A digest of the protocol: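 Human umbilical vein endothelial cells co-cultured with peripheral blood mononuclear cells; IL-8 measured by ELISA 24 h after chemical dosing. Bidirectional concentration-response fitting used DMSO as negative control and activity baseline.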

Test [12] is described as follows: BSK_SAg_Proliferation: Cell Proliferation Assessment in the BioMAP Diversity Plus: SAg Assay (AID 2283095).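 Also: relative cell number as total protein by SRB absorbance in sub-confluent culture.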 The settings on record: primary human HUVEC with PBMC. The method, boiled down: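 Human umbilical vein endothelial cells co-cultured with peripheral blood mononuclear cells; total protein measured by sulforhodamine B staining (0.1% SRB after 10% TCA fixation), absorbance at 560 nm, at 96 h. Bidirectional fit against DMSO baseline.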

Test [13] can be described thus: BSK_SAg_SRB: Viability Assessment in the BioMAP Diversity Plus: SAg Assay (AID 2283096).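 Also: cells read one day after compound addition; hits may be either gain or loss of signal compared with DMSO.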 The settings on record: primary human HUVEC with PBMC. The method, boiled down:
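Total protein by sulforhodamine B staining, 24 h after dosing, in HUVEC–PBMC co-culture; DMSO-referenced bidirectional fitting.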

The target in test [14] is human CYP2D6, CYP2D6 (gene 1565) (UniProt P10635). Kind of test: NVS_ADME_hCYP2D6: NovaScreen (NVS) CYP450-related Enzyme Activity (ADME) Assay for human CYP2D6 (AID 2283107; active = hit-call score of the fitted dose curve at least 0.9, where 1 is the maximum). The method, boiled down: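 Fluorescence readout of recombinant CYP2D6 (insect-cell derived) activity after 1 h incubation with test chemical. Acetonitrile served as baseline, loss-of-signal direction. Single-concentration duplicate screening at 10 uM preceded concentration-response retesting.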
Chain of human CYP2D6, CYP2D6 (gene 1565) (P10635 whole entry, looked up): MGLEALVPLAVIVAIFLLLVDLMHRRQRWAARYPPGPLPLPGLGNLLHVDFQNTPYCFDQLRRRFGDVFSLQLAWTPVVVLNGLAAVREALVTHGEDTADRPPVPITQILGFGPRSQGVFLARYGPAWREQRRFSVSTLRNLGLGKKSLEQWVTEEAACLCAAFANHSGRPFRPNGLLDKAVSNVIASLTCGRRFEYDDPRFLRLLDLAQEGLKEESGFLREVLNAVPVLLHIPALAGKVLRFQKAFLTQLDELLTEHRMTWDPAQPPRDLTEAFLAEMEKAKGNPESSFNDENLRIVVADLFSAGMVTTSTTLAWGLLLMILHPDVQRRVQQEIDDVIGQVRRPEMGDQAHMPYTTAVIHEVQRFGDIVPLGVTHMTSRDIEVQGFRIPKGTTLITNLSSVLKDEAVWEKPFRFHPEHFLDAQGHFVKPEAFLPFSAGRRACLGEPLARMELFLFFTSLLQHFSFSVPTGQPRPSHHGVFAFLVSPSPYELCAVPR

Chain of E-selectin (Homo sapiens) (P16581 whole entry, looked up): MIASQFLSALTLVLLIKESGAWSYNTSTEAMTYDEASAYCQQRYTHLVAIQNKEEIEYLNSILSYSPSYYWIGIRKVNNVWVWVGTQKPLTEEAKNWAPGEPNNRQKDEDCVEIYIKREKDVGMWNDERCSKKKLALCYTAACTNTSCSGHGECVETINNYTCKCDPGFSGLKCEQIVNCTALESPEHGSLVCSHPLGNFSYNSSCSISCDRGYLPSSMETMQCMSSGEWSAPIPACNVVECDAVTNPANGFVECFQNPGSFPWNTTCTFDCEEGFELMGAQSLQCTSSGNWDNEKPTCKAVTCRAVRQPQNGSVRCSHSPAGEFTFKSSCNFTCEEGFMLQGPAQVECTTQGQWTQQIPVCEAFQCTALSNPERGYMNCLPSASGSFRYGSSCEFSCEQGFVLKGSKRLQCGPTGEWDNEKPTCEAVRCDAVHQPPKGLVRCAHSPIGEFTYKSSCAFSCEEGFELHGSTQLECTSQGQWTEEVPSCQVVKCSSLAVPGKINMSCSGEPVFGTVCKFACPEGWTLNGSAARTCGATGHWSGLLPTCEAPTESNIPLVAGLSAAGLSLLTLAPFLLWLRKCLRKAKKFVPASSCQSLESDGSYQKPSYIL
Chain of Tumor necrosis factor (Homo sapiens) (P01375 whole entry, looked up): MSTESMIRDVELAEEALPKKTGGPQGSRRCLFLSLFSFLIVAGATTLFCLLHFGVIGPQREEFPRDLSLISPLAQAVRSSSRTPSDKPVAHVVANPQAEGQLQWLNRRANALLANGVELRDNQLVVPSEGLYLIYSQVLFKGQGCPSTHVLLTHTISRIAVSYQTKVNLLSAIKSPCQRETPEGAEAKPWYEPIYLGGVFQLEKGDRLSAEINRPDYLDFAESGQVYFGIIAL

Take `Cc1ccc2n[nH]nc2c1`: the outcome in test [1], in test [2], in test [3], in test [4], in test [5] and in test [6] was inactive. Besides, the outcome with CD38, CD38 (gene 952) is “inactive”; with CD40, CD40 (gene 958) it was “inactive”; with CD69, CD69 (gene 969) it was “inactive”; in test [7], “inactive”; in test [8], “inactive”; in [9], “inactive”. Further, the result in test [10], in test [11], in [12] and in test [13] was inactive.

A word on the AC50: it is the midpoint of the concentration-response curve, whichever way the signal moves. Regarding `N#Cc1ccc(CC(=NNC(=O)Nc2ccc(OC(F)(F)F)cc2)c2cccc(C(F)(F)F)c2)cc1`, the outcome is “inactive” in test [1]; “inactive” in test [3]; “inactive” in test [4]; “inactive” in test [5]; “inactive” in test [6]; “inactive” with CD38, CD38 (gene 952). Further, the outcome is “inactive” with CD40, CD40 (gene 958); “inactive” with CD69, CD69 (gene 969); “inactive” in test [7]; “inactive” in [8]; “inactive” in [9]; “inactive” in test [10]. Also, the outcome in test [11], in [12] and in [13] was inactive. Also, the AC50 in test [2] was 2.68 µM (active).

`c1ccc2c(c1)c1cccc3ccc4cccc2c4c31`: the outcome was “inactive” in test [1]; “inactive” in test [2]; “inactive” in test [3]; “inactive” in test [5]; “inactive” in test [6]; “inactive” in the test with CD38, CD38 (gene 952). Further, the outcome was “inactive” with CD40, CD40 (gene 958); “inactive” with CD69, CD69 (gene 969); “inactive” in test [7]; “inactive” in test [8]; “inactive” in [9]; “inactive” in [10]. The result in [11], in test [12] and in test [13] was inactive. Also, the AC50 in test [4] is 0.369 µM (active).

As to `Cc1ccc(O)c(C(C)(C)C)c1`, the AC50 in test [1] is 33 µM (active); in [3] it was 36.9 µM (active); in [4], 30.4 µM (active); in test [5] it was 34.8 µM (active); in test [6], 36.8 µM (active); with CD38, CD38 (gene 952), 37 µM (active). The AC50 in the test with CD40, CD40 (gene 958) is 35.5 µM (active); with CD69, CD69 (gene 969), 30.9 µM (active); in test [7], 36.6 µM (active); in [8] it was 37.5 µM (active); in test [9], 38.1 µM (active); in test [10], 35.8 µM (active). For the same molecule, the AC50 in test [11] was 32.8 µM (active); in test [12], 32 µM (active); in [13] it was 31.9 µM (active). Besides, the result in [2] was inactive.

For the molecule `O=C=NC1CCC(CC2CCC(N=C=O)CC2)CC1` (stereo not given), the outcome is “inactive” in [1]; “inactive” in test [2]; “inactive” in [3]; “inactive” in test [6]; “inactive” with CD38, CD38 (gene 952); “inactive” in the test with CD40, CD40 (gene 958). For the same molecule, the outcome with CD69, CD69 (gene 969) was “inactive”; in test [7], “inactive”; in test [8] it was “inactive”; in [9] it was “inactive”; in test [11] it was “inactive”; in test [13] it was “inactive”. The values for the AC50 in test [4], in [5] and in test [10] were 3.97 µM (active), 2.2 µM (active) and 13.3 µM (active), respectively.

On to `CCC(=O)OCc1ccccc1`, for which the result in test [1], in test [2], in test [3], in test [4], in [5] and in [6] was inactive. For the same molecule, the outcome is “inactive” with CD38, CD38 (gene 952); “inactive” with CD40, CD40 (gene 958); “inactive” with CD69, CD69 (gene 969); “inactive” in test [7]; “inactive” in test [8]; “inactive” in test [9]. Also, the outcome in test [10], in test [11] and in test [13] was inactive.

On to `CC(=O)[C@H]1CC[C@H]2[C@@H]3CC=C4C[C@@H](O)CC[C@]4(C)[C@H]3CC[C@]12C`, for which the outcome in test [1] is “inactive”; in [3], “inactive”; in test [5], “inactive”; in test [6], “inactive”; with CD38, CD38 (gene 952) it was “inactive”; in the test with CD40, CD40 (gene 958), “inactive”. Further, the outcome with CD69, CD69 (gene 969) is “inactive”; in test [7] it was “inactive”; in test [8] it was “inactive”; in test [9], “inactive”; in [11], “inactive”; in test [13] it was “inactive”. Also, the AC50 in test [2] was 3.97 µM (active); in test [4] it was 9.59 µM (active) and 11.8 µM (active); in test [10], 6.25 µM (active) and 7.57 µM (active).

For the molecule `Nc1ccc(F)c([N+](=O)[O-])c1`, the result in test [14] was inactive.
